In PubChem BioAssay (NCATS):
Results filed as inconclusive are left out. Unmarked numbers belong to inactive results. Activity calls are given as the source filed them. Calls follow the shape of the dose curve; as a rule, active = well fitted curve in the direction sought with a large enough effect; inconclusive = small, poorly fitted or top-dose-only effect, or another doubt; inactive = no such curve, though single readings can be large; an effect the other way counts as inactive or inconclusive.
Potency is read from the fitted curve at half-maximal effect.

System: not listed separately
Experiment: Validation screen for small molecules that induce DNA re-replication in MCF 10A normal breast cells (AID 463097); also: nearly all actives have a fitted effect of over 60% in size; as to re-replication induction: 0% is about no effect
Conditions: MCF 10A cells, DNA re-replication phenotype imaging; series mostly up to 46.1 µM; re-replication induction: at the top concentration
Method in brief: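 250 MCF 10A cells/well; compound pin-transferred; 48 hr, 37 C, 5% CO2; Hoechst 40 min; imaged 405/500-530 nm. Hits = more high-intensity nuclei.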
With `CC(C)NCC(O)COc1cccc2ccccc12` (centres undefined) the “re-replication induction” value was 1.23%. For `O=C1NC(O)=NC1(c1ccccc1)c1ccccc1`, the “re-replication induction” value was 0.83%. With `O=C(Nc1cccc(C(=O)Nc2ccc(S(=O)(=O)O)c3cc(S(=O)(=O)O)cc(S(=O)(=O)O)c23)c1)Nc1cccc(C(=O)Nc2ccc(S(=O)(=O)O)c3cc(S(=O)(=O)O)cc(S(=O)(=O)O)c23)c1` the “re-replication induction” value was -0.115%. With `COc1cccc(OC)c1OCCNCC1COc2ccccc2O1` (centres undefined) the “re-replication induction” value was 0.5%. For `CN=c1nc(-c2ccccc2)n(-c2ccccc2)s1`, the Potency was 11.2 µM (active). For `CC(C)NC[C@H](O)COc1cccc2[nH]ccc12`, the “re-replication induction” value was 1.81%. In the case of `NC(CCCP(=O)(O)O)C(=O)O` (centres undefined), the “re-replication induction” value is reported as -4.57%. With `O=c1[nH]c2cc(Cl)c(Cl)cc2[nH]c1=O` the “re-replication induction” value was -1.28%. With `Fc1cccc(/C=N/N=C/c2cccc(F)c2)c1` the “re-replication induction” value was -6.56%. In the case of `COc1ccc(/C=C/C(=O)Nc2ccccc2C(=O)O)cc1OC`, the “re-replication induction” value is reported as 4.51%. For `CN1CCc2cc(NC(=O)Nc3cccnc3)ccc21`, the “re-replication induction” value was 6.78%. For `CN(C)C(N)=NCCC[C@H](N)C(=O)O`, the “re-replication induction” value was -0.646%. In the case of `O=C(O)CCCC[C@@H]1CCSS1`, the “re-replication induction” value is reported as 0.847%. For `O=C(O)/C=C/C(O)c1ccc(Cl)cc1` (centres undefined), the “re-replication induction” value was -1.67%. For `CC(C)Cc1ccc([C@H](C)C(=O)O)cc1`, the “re-replication induction” value was -6.49%. For `CCCCN1CCC(n2c(=O)[nH]c3ccccc32)CC1`, the “re-replication induction” value was 2.7%. In the case of `CC(C)(C)c1ccc(S(=O)(=O)/C=C/C#N)cc1`, the Potency is reported as 1.12 µM (active). With `Cc1cc(NC(=O)Nc2ccc3c(ccn3C)c2)sn1` the “re-replication induction” value was 0.295%. For `CCN1/C(=C/C(C)=O)Sc2ccc(OC)cc21`, the “re-replication induction” value was 12.8%. In the case of `COc1ccccc1CNCCCCCCNCCCCCCCCNCCCCCCNCc1ccccc1OC`, the “re-replication induction” value is reported as 1.3%. For `N.N.O=C(O)C1(C(=O)O)CCC1.[Pt]`, the “re-replication induction” value was -4.71%. For `CN1CCc2cc(O)c(O)cc2C(c2ccccc2)C1` (centres undefined), the “re-replication induction” value was -4%. For `O=C(O)[C@@H]1C[C@H](C(=O)O)N1`, the “re-replication induction” value was -1.88%.

Biological target: Ubiquitin carboxyl-terminal hydrolase 2 (Homo sapiens) (UniProt O75604)
Sequence (O75604 whole entry, looked up): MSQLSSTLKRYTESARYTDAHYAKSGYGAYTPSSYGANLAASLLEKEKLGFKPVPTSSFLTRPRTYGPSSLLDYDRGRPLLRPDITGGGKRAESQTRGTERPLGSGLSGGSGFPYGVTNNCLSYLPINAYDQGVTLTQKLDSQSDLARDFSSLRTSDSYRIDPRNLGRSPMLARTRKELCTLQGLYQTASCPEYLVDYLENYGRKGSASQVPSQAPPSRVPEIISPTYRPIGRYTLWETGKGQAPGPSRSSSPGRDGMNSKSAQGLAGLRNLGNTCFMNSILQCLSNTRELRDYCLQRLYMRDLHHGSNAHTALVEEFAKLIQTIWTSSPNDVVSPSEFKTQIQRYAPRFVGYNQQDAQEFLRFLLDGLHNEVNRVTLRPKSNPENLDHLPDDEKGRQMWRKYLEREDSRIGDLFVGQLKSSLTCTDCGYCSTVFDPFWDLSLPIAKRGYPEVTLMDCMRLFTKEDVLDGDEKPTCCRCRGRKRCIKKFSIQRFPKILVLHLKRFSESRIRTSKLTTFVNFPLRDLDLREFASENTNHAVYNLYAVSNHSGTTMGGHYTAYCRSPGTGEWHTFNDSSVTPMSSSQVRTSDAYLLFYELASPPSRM
Experiment: qHTS Validation Assay for Inhibitors of Ubiquitin-specific Protease USP2a Using CHOP2 as the Reporter (AID 463106);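 as to activity, negative = inhibition: plate controls were DMSO for no effect and full inhibition by NEM for full effect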
Conditions: USP2a cleavage of CHOP2 reporter, enzymatic; series mostly up to 38.3 µM; activity, negative = inhibition: at the top concentration
Method in brief: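 Fluorescence read-out at Ex 485nm/Em 531nm after 60min RT, following addition of 25nM Ub-CHOP2 plus 25nM reporter substrate to USP2 core (10nM) pretreated 30min with compound. Data normalized to NEM full inhibition; concentration-response curves fitted.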
With `CC(C)NCC(O)COc1cccc2ccccc12` (centres undefined) the “activity, negative = inhibition” value was 2.14%. In the case of `COc1ccccc1N1CCN(CCCCNS(=O)(=O)c2cccc3c(N(C)C)cccc23)CC1`, the “activity, negative = inhibition” value is reported as -1.82%. With `O=C1NC(O)=NC1(c1ccccc1)c1ccccc1` the “activity, negative = inhibition” value was -3.51%. In the case of `O=C(Nc1cccc(C(=O)Nc2ccc(S(=O)(=O)O)c3cc(S(=O)(=O)O)cc(S(=O)(=O)O)c23)c1)Nc1cccc(C(=O)Nc2ccc(S(=O)(=O)O)c3cc(S(=O)(=O)O)cc(S(=O)(=O)O)c23)c1`, the Potency is reported as 8.26 µM (active). In the case of `COc1cccc(OC)c1OCCNCC1COc2ccccc2O1` (centres undefined), the “activity, negative = inhibition” value is reported as -1.53%. With `CN=c1nc(-c2ccccc2)n(-c2ccccc2)s1` the “activity, negative = inhibition” value was -1.08%. With `Cc1ccccc1CNc1ncnc2c1ncn2C1OC(CO)C(O)C1O` (centres undefined) the “activity, negative = inhibition” value was 4.64%. In the case of `NC(CCCP(=O)(O)O)C(=O)O` (centres undefined), the “activity, negative = inhibition” value is reported as 1.39%. For `O=c1[nH]c2cc(Cl)c(Cl)cc2[nH]c1=O`, the “activity, negative = inhibition” value was 2.17%. For `Fc1cccc(/C=N/N=C/c2cccc(F)c2)c1`, the “activity, negative = inhibition” value was 2.15%. For `O=C(/C=C/c1ccc(O)cc1)c1ccc(O)cc1O`, the “activity, negative = inhibition” value was 3%. In the case of `CN1CCc2cc(NC(=O)Nc3cccnc3)ccc21`, the “activity, negative = inhibition” value is reported as 0.908%. For `CN(C)C(N)=NCCC[C@H](N)C(=O)O`, the “activity, negative = inhibition” value was 1.76%. With `O=C(O)/C=C/C(O)c1ccc(Cl)cc1` (centres undefined) the “activity, negative = inhibition” value was 0.99%. For `Ic1ccc(N2CCN(Cc3c[nH]c4ncccc34)CC2)cc1`, the “activity, negative = inhibition” value was -3.34%. With `CC12C(=O)OC(=O)C1(C)C1CCC2O1` (centres undefined) the “activity, negative = inhibition” value was 0.0591%. For `CC(C)(C)c1ccc(S(=O)(=O)/C=C/C#N)cc1`, the “activity, negative = inhibition” value was 0.643%. With `CCN1/C(=C/C(C)=O)Sc2ccc(OC)cc21` the “activity, negative = inhibition” value was 1.01%. For `CN1CCc2ccccc2Cc2[nH]c3ccccc3c2CC1`, the “activity, negative = inhibition” value was 0.98%. In the case of `COc1ccccc1CNCCCCCCNCCCCCCCCNCCCCCCNCc1ccccc1OC`, the “activity, negative = inhibition” value is reported as -0.833%. For `O=C(/C=C/c1ccc(O)c(O)c1)OCCc1ccccc1`, the “activity, negative = inhibition” value was 0.485%. For `CN1CCc2cc(O)c(O)cc2C(c2ccccc2)C1` (centres undefined), the “activity, negative = inhibition” value was 1.63%. In the case of `c1cnc2c(c1)ccc1cccnc12`, the “activity, negative = inhibition” value is reported as -0.113%. In the case of `Oc1cc(O)cc(/C=C/c2ccc(O)c(O)c2)c1`, the “activity, negative = inhibition” value is reported as -1.35%. With `O=C(O)[C@@H]1C[C@H](C(=O)O)N1` the “activity, negative = inhibition” value was -3.26%. For `CCCN(CC1CC1)c1nc(C)nc(Nc2c(Cl)cc(Cl)cc2Cl)c1Cl`, the “activity, negative = inhibition” value was 3.81%.
